# According to PubChem BioAssay (NCI):
# About 83,000 compounds went through this panel and 20% of them were active in at least one assay; those are over-represented in the sample as a whole.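 Step 1: grow cells in 96-well plates. Step 2: add test compound at a single concentration. Step 3: incubate 48 h. Step 4: record percent growth.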 A number with no mark means an inactive call. Calls of active or inactive are those of the source. Rule for the calls: active = growth percent below 10; inactive = the rest.
# Experiments:
# Test in all cases: NCI-60 one-dose screen, 48 h (100 = growth as untreated, 0 = no growth, -100 = all killed)
# Conditions in all cases: 10 µM unless noted
# [1] = tested on: HCT-15 colon
# [2] = tested on: HT29 colon
# [3] = tested on: SNB-75 CNS
# [4] = tested on: SNB-19 CNS
# [5] = tested on: U251 CNS
# [6] = tested on: PC-3 prostate
# [7] = tested on: SK-MEL-5 melanoma
# [8] = tested on: UACC-62 melanoma
# [9] = tested on: LOX IMVI melanoma
# [10] = tested on: SK-MEL-28 melanoma
# [11] = tested on: SK-MEL-2 melanoma
# [12] = tested on: EKVX NSCLC
# [13] = tested on: SN12C renal
# [14] = tested on: UO-31 renal
# [15] = tested on: TK-10 renal
# [16] = tested on: ACHN renal
# [17] = tested on: CAKI-1 renal
# [18] = tested on: A498 renal
# [19] = tested on: CCRF-CEM leukemia
# [20] = tested on: MOLT-4 leukemia
Compound,growth [1],growth [2],growth [3],growth [4],growth [5],growth [6],growth [7],growth [8],growth [9],growth [10],growth [11],growth [12],growth [13],growth [14],growth [15],growth [16],growth [17],growth [18],growth [19],growth [20]
O=C(/C(=C\c1ccc([N+](=O)[O-])cc1)S(=O)Cc1ccc(F)cc1)c1ccc(F)cc1 (stereo not drawn),2.57% (active),-55% (active),72.1%,41%,10.3%,7.46% (active),76.7%,-22.4% (active),-52.1% (active),23.2%,78%,84.2%,-43.7% (active),-39% (active),25.8%,-7.56% (active),44.3%,82.2%,0.265% (active),5.93% (active)
CC[C@]12C=CCN3CC[C@@]4(c5cc(NC(=O)CCC(=O)O[C@H]6CC[C@H]7[C@@H]8CCC9=CC(=O)CC[C@@H]9[C@H]8CC[C@]67C)c(OC)cc5N(C)[C@H]4[C@@](O)(C(=O)OC)[C@@H]1OC(C)=O)[C@@H]32,62.2%,62.8%,68.6%,85%,74.1%,53.6%,43.8%,64.1%,84.7%,91.7%,81.9%,73.4%,81.5%,53.6%,97.4%,87.2%,67.8%,71.6%,62.7%,40.3%
N#C/C(=C\c1ccc(C(F)(F)F)cc1)c1cc2ccccc2[nH]1,92.5%,99.7%,89%,102%,105%,93.9%,95.6%,95.1%,99.7%,102%,96.1%,97.6%,99.2%,92.9%,140%,104%,83.6%,90.3%,98.1%,91.5%
Cc1cc2c(c(C)c1Cl)C(=O)/C(=C/c1ccc(O)c(O)c1)O2,106%,106%,99%,99.2%,85.4%,100%,100%,88.8%,93.7%,105%,104%,98.7%,92.1%,72.2%,119%,92.7%,90.6%,106%,101%,108%
CCOC(=O)c1cc(C(=O)c2cc(OC)cc(OC)c2)n2ccc3ccccc3c12,100%,101%,-7.31% (active),55.2%,81.8%,99.4%,100%,91.1%,88.9%,107%,102%,94.8%,81.2%,95.3%,99.8%,84.2%,84.5%,89.3%,102%,104%
OCc1cnccc1NCCCOc1ccccc1,105%,102%,99.6%,94.9%,98.2%,96%,97.1%,90.5%,99.4%,109%,107%,105%,94.3%,87.9%,92.5%,108%,95.7%,91.9%,88.8%,96.6%
NC(=O)CSSCC(N)=O,102%,105%,95.2%,101%,93.4%,92.1%,98.4%,95.8%,100%,109%,107%,86.7%,108%,93%,110%,100%,99%,127%,88.3%,76.8%
COc1cc2c(c(OC)c1OC)-c1ccc(NNC(=S)N(Cc3cccc(C[N+](Cc4cccc(CNC56CC7CC(CC(C7)C5)C6)c4)(Cc4cccc(CNC56CC7CC(CC(C7)C5)C6)c4)Cc4cccc(CN(C(=S)NNc5ccc6c(cc5=O)[C@@H](NC(C)=O)CCc5cc(OC)c(OC)c(OC)c5-6)C56CC7CC(CC(C7)C5)C6)c4)c3)C34CC5CC(CC(C5)C3)C4)c(=O)cc1[C@@H](NC(C)=O)CC2 (stereo partly drawn),9.96% (active),-5.79% (active),31.7%,16%,5.78% (active),12.2%,-94.2% (active),15.5%,-20.1% (active),33.3%,-20.3% (active),44.7%,12.2%,39.7%,48.7%,44.4%,29%,-5.83% (active),-6.54% (active),-17% (active)
CNCCOc1nc2c3cnccc3cc(-c3cc(OC)c(OC)c(OC)c3)c2c2ccncc12,-6.39% (active),-39.9% (active),-64.6% (active),-8.3% (active),-17.1% (active),-13.4% (active),-97.7% (active),-62.1% (active),-46.8% (active),-71.6% (active),-77.5% (active),-45.9% (active),-36.9% (active),-42.7% (active),-34.2% (active),-73.8% (active),-31% (active),-87.2% (active),-13.1% (active),-15.1% (active)
CC(=O)OC[C@]12CC[C@@H](C(=O)CBr)[C@@H]1[C@H]1CC[C@@H]3[C@@]4(C)CC[C@H](OC(C)=O)C(C)(C)[C@@H]4CC[C@@]3(C)[C@]1(C)CC2,97.1%,91.8%,84.4%,114%,96.7%,75.8%,75.1%,84.9%,-69.6% (active),99.8%,92.3%,107%,87%,90.7%,108%,98.8%,77.4%,121%,-17.4% (active),-5.01% (active)
C=C1C(=O)O[C@H]2[C@H]1CC/C(CNC(=O)c1cccc3ccccc13)=C\CC[C@@]1(C)O[C@@H]21,10.2%,8.85% (active),82.6%,66.4%,59%,53.7%,60.1%,31.4%,24.3%,41.2%,70.7%,65.9%,25%,37.9%,34.8%,11.6%,40%,81.8%,1.76% (active),4.8% (active)
N#C/C(=C\c1c(-c2ccccc2)[nH]c2ccccc12)C(=O)c1ccc(Cl)cc1,31.1%,17.3%,-4.21% (active),55.3%,18.6%,32.9%,1.79% (active),28.6%,44.4%,50.9%,74.6%,48.8%,66.7%,47.3%,68.3%,48.9%,59.6%,-3.53% (active),2.19% (active),45.9%
COc1ccc(C(=O)Nc2cccc(C3CCc4c(cc(OC)c(OC)c4OC)O3)c2)cc1 (stereo not drawn),30.2%,17.6%,26.3%,53.3%,36.4%,49.3%,60.2%,38.7%,50.3%,61.4%,37.9%,54.7%,69.6%,53.9%,80.8%,68.9%,54.3%,–,36.5%,22.5%
CC(C)N1C(=O)S/C(=C2/SC(=O)N(C(C)C)C2=O)C1=O,95.9%,102%,64.8%,93.3%,96.3%,98.2%,93.9%,91.6%,91.9%,105%,98.7%,85.5%,94.8%,87.7%,89.9%,102%,98.8%,89.5%,38.9%,99.4%
O=C(CCN1CCCC1)Nc1ccc2c(NCc3ccccc3)c3ccccc3nc2c1,20.6%,3.9% (active),-15.4% (active),5.52% (active),1.05% (active),-4.59% (active),17.2%,-16.1% (active),-45.6% (active),32.1%,-1.81% (active),4.75% (active),-5.99% (active),1.35% (active),1.15% (active),9.88% (active),5.35% (active),–,-23.6% (active),-17.5% (active)
